# Test results from publication PMC7862700, “An all-to-all approach to the identification of sequence-specific readers for epigenetic DNA modifications on cytosine”.
# Tests used:
# Assay in all cases: DAPPL (digital affinity profiling via proximity ligation, sequencing); 10 mM Tris-HCl pH 7.5, 50 mM NaCl, 1 mM DTT, 4% glycerol, room temperature, 30 min; GST-TFs on glutathione beads, 16-mer random dsDNA library, 0.1% formaldehyde crosslink after washing; high values mean tight binding
# [1] = target: T1, FEV (Homo sapiens, UniProt Q99581 1-238); conditions: protein: recombinant; tags: N-terminal GST; dsDNA, one strand shown
# T1 sequence: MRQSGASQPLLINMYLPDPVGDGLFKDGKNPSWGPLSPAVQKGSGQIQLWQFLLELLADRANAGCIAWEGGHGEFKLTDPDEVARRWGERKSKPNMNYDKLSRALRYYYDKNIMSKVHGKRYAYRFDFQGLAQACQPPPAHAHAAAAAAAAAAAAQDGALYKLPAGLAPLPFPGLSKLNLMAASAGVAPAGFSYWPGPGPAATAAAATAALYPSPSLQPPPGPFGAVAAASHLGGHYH
# Outline: (§1)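 Yeast served to express human transcription factors as GST fusions, which were then captured on glutathione beads and labelled with DNA barcodes. Pooled with a tag-only sample, they were incubated with 200 nmole of a 16-mer random double-stranded DNA library for 30 min at room temperature in Tris/NaCl/DTT/glycerol buffer, washed, crosslinked with 0.1% formaldehyde, ligated by proximity, amplified by PCR and sequenced. Dividing each hexamer's read frequency for a factor by its frequency for the tag-only sample gives the binding signal.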
# [2] = target: ETV5 (Homo sapiens, UniProt P41161 1-510); conditions: protein: recombinant; tags: N-terminal GST; dsDNA, one strand shown
# ETV5, sequence (P41161 whole entry): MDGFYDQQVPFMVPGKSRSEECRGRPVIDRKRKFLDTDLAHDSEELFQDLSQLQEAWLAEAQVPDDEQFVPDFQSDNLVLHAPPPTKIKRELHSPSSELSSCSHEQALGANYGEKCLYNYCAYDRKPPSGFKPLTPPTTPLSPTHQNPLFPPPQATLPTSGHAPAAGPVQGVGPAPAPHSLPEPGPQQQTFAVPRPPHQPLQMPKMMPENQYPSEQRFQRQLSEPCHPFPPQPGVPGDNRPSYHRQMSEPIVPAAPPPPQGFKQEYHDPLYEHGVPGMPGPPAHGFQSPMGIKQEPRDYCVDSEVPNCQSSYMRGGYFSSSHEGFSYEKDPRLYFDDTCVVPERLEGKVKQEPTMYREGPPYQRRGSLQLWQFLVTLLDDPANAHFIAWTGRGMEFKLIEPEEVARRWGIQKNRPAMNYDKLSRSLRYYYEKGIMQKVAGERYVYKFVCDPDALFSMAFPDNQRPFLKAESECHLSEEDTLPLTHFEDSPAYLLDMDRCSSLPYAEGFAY
# Outline: as §1
# [3] = target: HSF1 (Homo sapiens, UniProt Q00613 1-529); conditions: protein: recombinant; tags: N-terminal GST; chain copies: 3; dsDNA, one strand shown
# HSF1, sequence (Q00613 whole entry): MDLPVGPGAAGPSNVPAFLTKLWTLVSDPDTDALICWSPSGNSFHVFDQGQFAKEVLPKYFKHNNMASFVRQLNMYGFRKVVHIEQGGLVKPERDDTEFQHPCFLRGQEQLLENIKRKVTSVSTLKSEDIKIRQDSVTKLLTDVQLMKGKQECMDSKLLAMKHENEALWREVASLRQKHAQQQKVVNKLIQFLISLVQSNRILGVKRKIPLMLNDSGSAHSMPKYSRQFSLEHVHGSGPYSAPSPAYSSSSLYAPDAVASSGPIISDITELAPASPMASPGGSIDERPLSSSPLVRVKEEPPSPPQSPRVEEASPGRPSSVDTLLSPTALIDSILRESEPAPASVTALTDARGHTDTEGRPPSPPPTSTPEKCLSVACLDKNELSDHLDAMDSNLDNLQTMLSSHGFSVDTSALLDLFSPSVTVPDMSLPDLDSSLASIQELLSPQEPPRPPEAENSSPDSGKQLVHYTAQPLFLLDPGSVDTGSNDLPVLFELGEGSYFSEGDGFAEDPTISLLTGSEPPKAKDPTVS
# Outline: as §1
# [4] = target: T2, SPIC (Homo sapiens, UniProt Q8N5J4 1-248); conditions: protein: recombinant; tags: N-terminal GST; dsDNA, one strand shown
# T2 sequence: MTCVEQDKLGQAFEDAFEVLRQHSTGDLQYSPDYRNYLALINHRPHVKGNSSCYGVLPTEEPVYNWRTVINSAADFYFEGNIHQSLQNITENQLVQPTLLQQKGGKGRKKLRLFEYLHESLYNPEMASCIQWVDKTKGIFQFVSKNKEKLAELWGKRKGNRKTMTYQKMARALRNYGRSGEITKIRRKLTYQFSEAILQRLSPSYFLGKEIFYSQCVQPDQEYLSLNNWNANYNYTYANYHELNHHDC
# Outline: as §1
# [5] = target: ELF4 (Homo sapiens, UniProt Q99607 1-663); conditions: protein: recombinant; tags: N-terminal GST; dsDNA, one strand shown
# ELF4, sequence (Q99607 whole entry): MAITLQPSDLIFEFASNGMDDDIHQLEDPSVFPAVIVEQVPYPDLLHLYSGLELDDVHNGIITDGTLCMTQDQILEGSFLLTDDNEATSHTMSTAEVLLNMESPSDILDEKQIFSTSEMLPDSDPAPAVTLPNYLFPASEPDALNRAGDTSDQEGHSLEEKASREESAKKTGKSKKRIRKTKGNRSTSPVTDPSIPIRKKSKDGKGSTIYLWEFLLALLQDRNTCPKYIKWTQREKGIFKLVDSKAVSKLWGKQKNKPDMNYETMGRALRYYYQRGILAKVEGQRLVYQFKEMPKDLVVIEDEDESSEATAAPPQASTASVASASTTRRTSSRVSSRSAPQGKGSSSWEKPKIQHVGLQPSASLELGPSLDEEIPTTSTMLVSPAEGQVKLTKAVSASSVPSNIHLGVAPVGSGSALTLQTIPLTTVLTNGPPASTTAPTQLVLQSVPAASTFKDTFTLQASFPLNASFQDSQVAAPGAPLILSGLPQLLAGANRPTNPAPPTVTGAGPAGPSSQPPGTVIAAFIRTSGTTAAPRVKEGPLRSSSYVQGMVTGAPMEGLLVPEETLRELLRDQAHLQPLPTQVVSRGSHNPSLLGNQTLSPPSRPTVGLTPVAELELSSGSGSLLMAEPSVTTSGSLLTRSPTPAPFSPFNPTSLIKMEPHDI
# Outline: as §1
# [6] = target: T3, ELK4 (Homo sapiens, UniProt P28324-2 1-405); conditions: protein: recombinant; tags: N-terminal GST; dsDNA, one strand shown
# T3 sequence: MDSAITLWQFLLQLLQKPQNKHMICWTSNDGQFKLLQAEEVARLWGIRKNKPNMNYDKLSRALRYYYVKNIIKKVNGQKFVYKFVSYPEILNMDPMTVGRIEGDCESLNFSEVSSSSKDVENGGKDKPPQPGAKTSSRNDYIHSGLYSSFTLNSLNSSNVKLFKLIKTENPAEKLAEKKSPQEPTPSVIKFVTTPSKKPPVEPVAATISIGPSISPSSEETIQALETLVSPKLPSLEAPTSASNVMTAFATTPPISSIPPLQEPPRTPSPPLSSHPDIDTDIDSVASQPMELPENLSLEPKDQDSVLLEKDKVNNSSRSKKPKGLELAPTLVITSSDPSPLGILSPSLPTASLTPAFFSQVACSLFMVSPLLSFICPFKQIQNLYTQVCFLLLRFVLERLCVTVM
# Outline: as §1
# [7] = target: T4, ETV2 (Homo sapiens, UniProt O00321 1-342); conditions: protein: recombinant; tags: N-terminal GST; dsDNA, one strand shown
# T4 sequence: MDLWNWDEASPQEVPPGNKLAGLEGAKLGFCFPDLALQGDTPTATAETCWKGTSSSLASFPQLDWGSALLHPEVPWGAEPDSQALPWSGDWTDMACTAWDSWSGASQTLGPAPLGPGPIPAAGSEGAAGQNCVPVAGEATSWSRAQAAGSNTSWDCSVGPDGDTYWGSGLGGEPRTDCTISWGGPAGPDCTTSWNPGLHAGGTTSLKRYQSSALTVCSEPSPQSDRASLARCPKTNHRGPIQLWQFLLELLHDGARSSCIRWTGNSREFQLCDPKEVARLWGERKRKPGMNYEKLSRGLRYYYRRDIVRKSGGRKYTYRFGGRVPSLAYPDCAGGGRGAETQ
# Outline: as §1
# [8] = target: T5, ELF3 (Homo sapiens, UniProt P78545 1-371); conditions: protein: recombinant; tags: N-terminal GST; dsDNA, one strand shown
# T5 sequence: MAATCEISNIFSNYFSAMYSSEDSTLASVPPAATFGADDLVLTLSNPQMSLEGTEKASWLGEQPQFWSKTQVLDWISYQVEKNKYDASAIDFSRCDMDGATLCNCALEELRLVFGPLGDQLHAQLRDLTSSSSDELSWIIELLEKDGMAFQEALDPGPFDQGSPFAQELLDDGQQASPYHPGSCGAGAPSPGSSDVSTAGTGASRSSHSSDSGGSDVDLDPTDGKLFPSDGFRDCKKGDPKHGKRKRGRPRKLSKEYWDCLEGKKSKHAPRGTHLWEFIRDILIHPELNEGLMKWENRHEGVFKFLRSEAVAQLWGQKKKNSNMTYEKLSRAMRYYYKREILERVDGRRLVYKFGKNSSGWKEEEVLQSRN
# Outline: as §1
# [9] = target: CRX (Homo sapiens, UniProt O43186 1-299); conditions: protein: recombinant; tags: N-terminal GST; dsDNA, one strand shown
# CRX, sequence (O43186 whole entry): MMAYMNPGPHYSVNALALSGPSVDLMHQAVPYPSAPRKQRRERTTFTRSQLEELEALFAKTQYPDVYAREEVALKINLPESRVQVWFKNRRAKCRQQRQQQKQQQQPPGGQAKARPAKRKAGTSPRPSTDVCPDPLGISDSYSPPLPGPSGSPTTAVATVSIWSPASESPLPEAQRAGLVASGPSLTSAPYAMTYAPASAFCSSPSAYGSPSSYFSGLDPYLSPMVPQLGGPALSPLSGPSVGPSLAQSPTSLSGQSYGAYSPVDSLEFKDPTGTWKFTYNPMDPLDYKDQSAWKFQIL
# Outline: as §1
# [10] = target: ETV1 (Homo sapiens, UniProt P50549 1-477); conditions: protein: recombinant; tags: N-terminal GST; dsDNA, one strand shown
# ETV1, sequence (P50549 whole entry): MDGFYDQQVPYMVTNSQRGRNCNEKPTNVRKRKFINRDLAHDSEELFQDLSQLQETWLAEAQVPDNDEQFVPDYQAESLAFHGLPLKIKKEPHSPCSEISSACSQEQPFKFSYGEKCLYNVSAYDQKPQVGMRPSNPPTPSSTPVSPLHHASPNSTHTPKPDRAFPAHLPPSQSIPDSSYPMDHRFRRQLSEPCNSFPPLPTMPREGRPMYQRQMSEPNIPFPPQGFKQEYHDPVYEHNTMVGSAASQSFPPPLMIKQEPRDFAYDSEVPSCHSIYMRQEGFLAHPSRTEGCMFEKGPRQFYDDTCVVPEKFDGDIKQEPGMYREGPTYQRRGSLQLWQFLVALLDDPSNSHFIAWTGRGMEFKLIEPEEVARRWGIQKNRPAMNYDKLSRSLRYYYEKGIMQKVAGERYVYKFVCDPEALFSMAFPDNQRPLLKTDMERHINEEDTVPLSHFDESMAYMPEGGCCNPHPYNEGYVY
# Outline: as §1
# [11] = target: T6, ERF (Homo sapiens, UniProt P50548 1-548); conditions: protein: recombinant; tags: N-terminal GST; dsDNA, one strand shown
# T6 sequence: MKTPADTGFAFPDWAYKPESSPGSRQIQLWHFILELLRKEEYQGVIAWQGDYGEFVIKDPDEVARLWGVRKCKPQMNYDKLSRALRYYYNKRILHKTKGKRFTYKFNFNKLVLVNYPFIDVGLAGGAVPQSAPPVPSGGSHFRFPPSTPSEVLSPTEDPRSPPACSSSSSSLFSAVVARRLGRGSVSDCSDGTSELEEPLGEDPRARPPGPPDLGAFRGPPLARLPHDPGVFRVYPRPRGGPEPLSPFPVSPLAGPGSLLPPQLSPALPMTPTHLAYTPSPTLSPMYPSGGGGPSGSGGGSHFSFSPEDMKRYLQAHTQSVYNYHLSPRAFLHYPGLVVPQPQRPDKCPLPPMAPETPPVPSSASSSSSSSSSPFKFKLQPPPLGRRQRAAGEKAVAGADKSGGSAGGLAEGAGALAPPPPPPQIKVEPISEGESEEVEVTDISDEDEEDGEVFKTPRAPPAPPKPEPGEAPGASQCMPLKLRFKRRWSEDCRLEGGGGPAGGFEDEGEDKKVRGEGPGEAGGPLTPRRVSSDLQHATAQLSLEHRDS
# Outline: as §1
# [12] = target: T7, ETV3L (Homo sapiens, UniProt Q6ZN32 1-361); conditions: protein: recombinant; tags: N-terminal GST; dsDNA, one strand shown
# T7 sequence: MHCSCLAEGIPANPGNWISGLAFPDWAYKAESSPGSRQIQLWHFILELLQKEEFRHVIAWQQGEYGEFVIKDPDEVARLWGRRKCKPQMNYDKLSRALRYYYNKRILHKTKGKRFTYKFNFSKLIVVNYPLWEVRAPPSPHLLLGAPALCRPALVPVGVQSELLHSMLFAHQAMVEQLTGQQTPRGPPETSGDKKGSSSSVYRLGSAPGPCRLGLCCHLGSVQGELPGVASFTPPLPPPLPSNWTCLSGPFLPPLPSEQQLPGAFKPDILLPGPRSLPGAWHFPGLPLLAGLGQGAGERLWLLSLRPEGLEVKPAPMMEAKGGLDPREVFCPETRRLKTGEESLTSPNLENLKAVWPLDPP
# Outline: as §1
# [13] = target: T8, ETS2 (Homo sapiens, UniProt P15036 1-469); conditions: protein: recombinant; tags: N-terminal GST; dsDNA, one strand shown
# T8 sequence: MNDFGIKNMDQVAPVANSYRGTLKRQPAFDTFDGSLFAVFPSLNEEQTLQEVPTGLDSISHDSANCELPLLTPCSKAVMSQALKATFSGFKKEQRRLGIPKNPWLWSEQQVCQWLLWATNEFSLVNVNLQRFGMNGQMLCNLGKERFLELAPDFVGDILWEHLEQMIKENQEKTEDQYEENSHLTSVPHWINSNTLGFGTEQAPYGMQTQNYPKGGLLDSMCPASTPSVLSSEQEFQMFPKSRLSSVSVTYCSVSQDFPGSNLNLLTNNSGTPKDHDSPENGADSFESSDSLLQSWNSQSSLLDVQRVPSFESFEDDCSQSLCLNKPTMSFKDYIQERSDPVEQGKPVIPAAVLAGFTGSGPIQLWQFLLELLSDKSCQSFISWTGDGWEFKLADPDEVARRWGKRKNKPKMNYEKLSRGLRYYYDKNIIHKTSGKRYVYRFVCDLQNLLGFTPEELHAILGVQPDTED
# Outline: as §1
# [14] = target: T9, SPDEF (Homo sapiens, UniProt O95238 1-335); conditions: protein: recombinant; tags: N-terminal GST; dsDNA, one strand shown
# T9 sequence: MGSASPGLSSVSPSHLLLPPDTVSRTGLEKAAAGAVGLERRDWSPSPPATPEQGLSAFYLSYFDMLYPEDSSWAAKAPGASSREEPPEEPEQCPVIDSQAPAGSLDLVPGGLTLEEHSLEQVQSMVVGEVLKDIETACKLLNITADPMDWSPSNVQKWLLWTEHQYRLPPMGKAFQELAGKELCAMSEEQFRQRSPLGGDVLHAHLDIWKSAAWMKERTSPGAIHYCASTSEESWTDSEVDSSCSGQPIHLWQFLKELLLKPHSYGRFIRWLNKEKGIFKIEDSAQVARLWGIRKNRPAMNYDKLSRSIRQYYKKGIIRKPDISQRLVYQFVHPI
# Outline: as §1
# [15] = target: T10, ETV7 (Homo sapiens, UniProt Q9Y603 1-341); conditions: protein: recombinant; tags: N-terminal GST; dsDNA, one strand shown
# T10 sequence: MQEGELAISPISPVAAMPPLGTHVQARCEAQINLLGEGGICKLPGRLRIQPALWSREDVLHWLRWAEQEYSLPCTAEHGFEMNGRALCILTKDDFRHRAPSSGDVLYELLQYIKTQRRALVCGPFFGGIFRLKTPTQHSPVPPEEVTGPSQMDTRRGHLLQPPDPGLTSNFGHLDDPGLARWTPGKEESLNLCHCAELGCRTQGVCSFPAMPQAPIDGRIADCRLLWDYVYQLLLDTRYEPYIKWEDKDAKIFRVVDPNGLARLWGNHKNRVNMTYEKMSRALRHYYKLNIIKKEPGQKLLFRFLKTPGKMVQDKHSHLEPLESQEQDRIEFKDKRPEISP
# Outline: as §1
# [16] = target: T11, ELF5 (Homo sapiens, UniProt Q9UKW6-2 1-255); conditions: protein: recombinant; tags: N-terminal GST; dsDNA, one strand shown
# T11 sequence: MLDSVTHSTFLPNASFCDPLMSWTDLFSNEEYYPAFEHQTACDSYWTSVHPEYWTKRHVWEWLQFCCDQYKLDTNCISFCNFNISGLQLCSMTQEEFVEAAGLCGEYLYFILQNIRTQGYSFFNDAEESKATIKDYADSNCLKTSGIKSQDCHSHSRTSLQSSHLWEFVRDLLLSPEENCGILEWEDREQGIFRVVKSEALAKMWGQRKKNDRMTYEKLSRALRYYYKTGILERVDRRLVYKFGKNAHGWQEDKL
# Outline: as §1
# [17] = target: T12, ETV3 (Homo sapiens, UniProt P41162-2 1-143); conditions: protein: recombinant; tags: N-terminal GST; dsDNA, one strand shown
# T12 sequence: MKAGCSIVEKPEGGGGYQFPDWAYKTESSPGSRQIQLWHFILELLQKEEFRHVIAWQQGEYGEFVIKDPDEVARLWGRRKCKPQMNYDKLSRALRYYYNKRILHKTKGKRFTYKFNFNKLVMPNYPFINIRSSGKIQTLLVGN
# Outline: as §1
# [18] = target: ETV6 (Homo sapiens, UniProt P41212 1-452); conditions: protein: recombinant; tags: N-terminal GST; dsDNA, one strand shown
# ETV6, sequence (P41212 whole entry): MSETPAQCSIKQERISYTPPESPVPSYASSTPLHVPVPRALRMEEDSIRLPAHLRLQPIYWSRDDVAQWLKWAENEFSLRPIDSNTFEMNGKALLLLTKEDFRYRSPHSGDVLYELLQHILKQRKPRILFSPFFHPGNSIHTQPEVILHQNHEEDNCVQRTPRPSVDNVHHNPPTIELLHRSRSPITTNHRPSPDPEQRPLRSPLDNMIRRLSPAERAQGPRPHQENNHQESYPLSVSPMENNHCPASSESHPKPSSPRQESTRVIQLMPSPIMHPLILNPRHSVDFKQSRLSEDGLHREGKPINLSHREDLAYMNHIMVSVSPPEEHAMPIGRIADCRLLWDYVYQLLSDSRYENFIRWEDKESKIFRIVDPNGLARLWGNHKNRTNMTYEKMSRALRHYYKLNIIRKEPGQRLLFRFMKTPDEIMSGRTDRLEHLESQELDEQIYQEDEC
# Outline: as §1
sequence,measurement,setting,value
CGGCTC,binding signal,[1],"1.33 fold enrichment (6-mer frequency, TF over GST control)"
same,binding signal,[2],"1.28 fold enrichment (6-mer frequency, TF over GST control)"
same,binding signal,[3],"1.21 fold enrichment (6-mer frequency, TF over GST control)"
same,binding signal,[4],"1.23 fold enrichment (6-mer frequency, TF over GST control)"
same,binding signal,[5],"1.35 fold enrichment (6-mer frequency, TF over GST control)"
same,binding signal,[6],"1.22 fold enrichment (6-mer frequency, TF over GST control)"
same,binding signal,[7],"1.42 fold enrichment (6-mer frequency, TF over GST control)"
same,binding signal,[8],"1.48 fold enrichment (6-mer frequency, TF over GST control)"
same,binding signal,[9],"1.26 fold enrichment (6-mer frequency, TF over GST control)"
same,binding signal,[10],"1.29 fold enrichment (6-mer frequency, TF over GST control)"
same,binding signal,[11],"1.36 fold enrichment (6-mer frequency, TF over GST control)"
same,binding signal,[12],"1.27 fold enrichment (6-mer frequency, TF over GST control)"
same,binding signal,[13],"1.23 fold enrichment (6-mer frequency, TF over GST control)"
same,binding signal,[14],"1.42 fold enrichment (6-mer frequency, TF over GST control)"
same,binding signal,[15],"1.25 fold enrichment (6-mer frequency, TF over GST control)"
same,binding signal,[16],"1.27 fold enrichment (6-mer frequency, TF over GST control)"
same,binding signal,[17],"1.29 fold enrichment (6-mer frequency, TF over GST control)"
same,binding signal,[18],"1.23 fold enrichment (6-mer frequency, TF over GST control)"
